Bioassay records deposited in PubChem by National Center for Advancing Translational Sciences (NCATS).
Shown are actives, neighbours in structure and some others; about 3.2% of the full set was active somewhere.
mTORC1 inh = inhibitors of mTORC1 signaling in Tsc2-/- p53-/- MEF cells; 0.78% of 44,000 active; Tsc2-/- p53-/- MEF, phospho-rpS6 immunofluorescence/PI, 24 h; Potency, µM (doses to about 38.3 µM), for inactives: top-dose activity change, negative = inhibition, actives largely listed as inhibitors;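 further: plate controls were DMSO for no effect and rapamycin for full effect; nearly all actives have a fitted effect of over 50% in size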
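Cell-based qHTS: Tsc2-/- p53-/- MEF, 24 h cpd, 37 °C; fix/perm, anti-phospho-S6 Alexa-488 + PI; Acumen 488 nm scan; pS6/PI ratio, % positive cells; rapamycin 7.5 nM = inhibition ref; PI count = viability.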
p53null 39C tox = p53 null cell cytotoxicity, nonpermissive temperature | H1299 p53-null (neo) cells, 39C, ATPlite viability, 24 h | Potency, µM (top dose mostly 46.1 µM), for inactives: at the highest dose activity, negative = cell killing, usual class: cytotoxic | 0.97% of 55,000 active;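 further: 0% = DMSO only and -100% = full killing by 100 µM tamoxifen; nearly all actives have a fitted effect of over 50% in size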
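Cells seeded at 600/well, 37C overnight. Compound added (up to 46 uM), plates shifted to 39C for 24 hr. ATPlite added, luminescence read after 20 min at room temperature.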
S16 viability = S16 Schwann cell cytotoxicity | S16 Pmp22-F2sN Schwann cells viability, CellTiter-Glo, 24 h | Potency, µM (titrated, usually from 57.5 µM), for the others: at the top dose activity change, negative = cytotoxicity, hits mostly cytotoxic | 0.48% of 43,000 active; further: nearly all actives have a fitted effect of over 65% in size
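Luminescence from CellTiter-Glo, read by CCD camera after a 15 min room-temperature incubation, served as the viability signal. Reporter Schwann cells (S16 Pmp22-F2sN) had been treated with pin-transferred compounds for 24 h at 37C.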
p53null 32C kill = kills p53 null cells at the permissive temperature; AID 903; 0.62% of 55,000 active; H1299-neo p53 null cells, ATP luminescence, 24 h, 32C; Potency, µM (highest dose often 46.1 µM), for the others: at the highest dose activity change, negative = cytotoxicity, usual class: cytotoxic;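 further: 0% = DMSO only and -100% = full killing by 100 µM tamoxifen; nearly all actives have a fitted effect of over 55% in size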
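Cells lacking p53 (H1299-neo) are plated at 600 per well and allowed to settle overnight at 37C. Test compounds (up to 46 uM) are added and held 24 hours at 32C, then ATP is quantified by luminescence.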
PMP22 txn = modulators of PMP22 gene transcription in S16 Schwann cells | AID 1508649 | Potency, µM (highest dose often 57.5 µM), for inactives: at the top dose activity change, negative = inhibition, most hits filed as inhibitors | 2% of 43,000 active | S16 Pmp22-F2sN Schwann cells (luciferase reporters placed in the Pmp22 gene), FLuc/NLuc coincidence luminescence, 24 h; active means clear falling dose curves in both reporters; inconclusive means both reporters move, but less clearly or upward; inactive means either reporter flat; the % is the NLuc reporter signal
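Luminescent read-out of sequential FLuc and NLuc signals from a reporter embedded in the Pmp22 3' UTR of S16 Schwann cells, taken after 24 h compound exposure at 37C; compounds reducing both signals score as inhibitors of expression.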
* hit, by the source's call; ? = inconclusive; nt = no result shown; [ ] = dose if it differs, or a comment. Unless noted, the call rests on the fitted dose curve; in most records, active means well fitted curve in the direction sought with a large enough effect; inconclusive means small, poorly fitted or top-dose-only effect, or another doubt; inactive means no such curve, though single readings can be large; an effect the other way counts as inactive or inconclusive. Unless noted, on the % scale 0 is the no-effect control and ±100 the full control effect; potency means the concentration at half of the fitted maximal effect.

SMILES	mTORC1 inh	p53null 39C tox	S16 viability	p53null 32C kill	PMP22 txn
Cc1cccnc1NC(=O)c1ccccc1NC(=O)C(C)(C)C	nt	16%	nt	4%	nt
Cc1ccc(-n2ncc(C(=O)NCCCN3CCc4ccccc4C3)c2C2CCN(C(=O)OC(C)(C)C)CC2)c(C)c1	9.3µM*	?	?	8%	?
Cc1ccccc1Nc1c(-c2ccccc2O)nc2sccn12	-21%	-8%	-13%	-10%	5%
Cc1cc(S(=O)(=O)Nc2ccc3[nH]c(=O)sc3c2)ccc1F	0%	-1%	-12%	-1%	-6%
Cc1ccc2nc(-c3cccc(N)c3)[nH]c2c1	nt	?	nt	13µM*	nt
CC(=O)c1cc2c(cc1NC(=O)c1c(C)nn(-c3ccc(C)cc3)c1-n1cccc1)OCO2	1%	24%	nt	6%	nt
COc1ccc(C)cc1S(=O)(=O)Nc1cccc(-c2ccc(N3CCC(C)CC3)nn2)c1	0%	-10%	nt	-11%	nt
COc1cc(C2CC(=O)c3c([nH]c(C(=O)OCC4CCCCC4)c3C)C2)cc(OC)c1OC (stereo not given)	-20%	-28%	-11%	-14%	5.7µM*
Cc1ccccc1CCNC(=O)c1cc2ccccn2n1	0%	10µM*	nt	?	nt
CCS(=O)(=O)c1ncc(Cl)c(C(=O)N2CCN(c3ccc(OC)cc3)CC2)n1	3.3µM*	?	7.9µM*	?	6.6µM*
Cc1ccc(-c2nn3c(=O)cc(CN4CCN(C(=O)c5ccc(C(C)(C)C)cc5)CC4)nc3s2)cc1	3%	-1%	16%	1%	30%
Oc1ccc(NCc2ccccc2OCc2ccccc2Cl)cc1	-28%	-18%	20µM*	4%	7µM*
COc1ccc2nc(-c3cccc(N)c3)[nH]c2c1	nt	8.9µM*	nt	10µM*	nt
O=C(CCc1cn(Cc2ccccc2Cl)c2ccccc12)NC1CCCCC1	-3%	?	-15%	4%	?
Cc1ccccc1NC(=O)c1c2c(nc3ccccc13)C(=O)N(C1CCCCC1)C2	-16%	-17%	-1%	7%	?
CCOc1ccc(NC(=O)c2nc(S(=O)(=O)Cc3ccccc3F)ncc2Cl)cc1	3.7µM*	?	5µM*	-19%	1.3µM*
CC1CCN(c2ccc(-c3cccc(NS(=O)(=O)c4cccs4)c3)nn2)CC1	-2%	10µM*	nt	7.9µM*	nt
CC(C)(C)OC(=O)N1CCC(c2c(C(=O)NCCN3CCc4ccccc4C3)cnn2-c2ccc(F)cc2F)CC1	-1%	-10%	?	11%	?
COc1ccc(-c2cn3c(n2)sc2cc(C(=O)N4CCCCC4)ccc23)cc1	-12%	1%	-28%	2%	?
Cc1ccc(OCC(=O)NCC2(N3CCN(C)CC3)CCCCC2)cc1C	?	-19%	-14%	0%	?
CCCOc1ccc(C(=O)Nc2ccc(NC(=O)c3ccccc3)c(Br)c2)cc1	18µM*	-10%	?	-13%	?
CN1CCC2(CC1)N=C(c1ccc(F)cc1)C(=S)N2C(=O)c1ccccc1	nt	20%	nt	nt	nt
CCN(CC)c1ccc(NS(=O)(=O)c2ccc(-c3cnc(C4CC4)o3)cc2)c(C)c1	0%	48%	1.8µM*	?	?
Cc1ccc(Cl)cc1N1CCN(C(=O)c2ccc(CS(=O)c3ccccc3)o2)CC1 (stereo not given)	?	-5%	?	7%	10µM*
COc1ccc(CNC(=O)c2ccc3[nH]c(C)c(C)c3c2)c(OC)c1	-9%	-12%	4%	-5%	5%
Cc1nn(-c2ccccc2)c2sc(C(=O)Nc3ccc(Cl)cc3Cl)cc12	9%	17%	-6%	2%	4%
